According to PubChem BioAssay AID504727 (Broad Institute, 2011):
Activity calls are given as the source filed them.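 Rule for the calls: active = fitted half-maximal concentration AC50 at or below ten times the highest valid tested dose, with signal falling as DNA is displaced (actives reach about 34 µM in these data); inconclusive = flat fit at moderate signal loss, or poor fit quality; inactive = the rest, including signal rising instead of falling.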

Assay: DNA intercalators displacing acridine orange, dose response, artefact control for KSHV LANA DNA-binding inhibitor project, biochemical, fluorescence polarization, cherry-picked samples, set 2 (AID 504727)
Conditions: AC50: Acridine orange-DNA displacement; series mostly up to 35 µM

| SMILES | AC50 |
| --- | --- |
| COc1cc(OC)cc(C(=O)NC2CC3CCC(C2)N3C)c1 (stereo not drawn) | inactive |
| CCN(CC)CCN1C(=O)c2cccc3cc(N)cc(c23)C1=O | 17 µM (active) |
| CCOC(=O)c1ccccc1Nc1cc(C)nc2nc(C)nn12 | inactive |
| O=C(CN1CCN(C(=O)CNC(=O)c2ccc3c(c2)OCO3)CC1)Nc1ccc(F)cc1 | inactive |
| CC(C)CCN1C(=O)c2cccc3c(N)ccc(c23)C1=O | 7.39 µM (active) |
| O=C(O)C(Cc1ccccc1)N1C(=O)/C(=C/C=C/c2ccco2)SC1=S (stereo not drawn) | inactive |
| CCCN(CCC)C(=O)C1c2ccccc2Oc2ccccc21 | inactive |
| COC(=O)C1=C(N)OC2=C(C(=O)CCC2)C1c1cccs1 (stereo not drawn) | inactive |
| CSCCC(NC(=O)c1ccccc1Cl)C(=O)N1CCCC(C)C1 (stereo not drawn) | inactive |
| O=C(c1coc(=O)c(Br)c1)N1CCCc2ccccc21 | inactive |
| Cc1cccc(N(Cc2ccccc2)C(=O)C2CCN(C(=O)c3ccccc3C)CC2)c1 | inactive |
| O=c1ccc2cc3c4c(c2o1)CCCN4CCC3 | 15.1 µM (active) |
| Cn1cc(C(=O)c2ccc(Cl)cc2Cl)cc1C(=O)N/N=C(\N)COc1ccccc1 | inactive |
| O=C1c2cccc3c(O)ccc(c23)C(=O)N1c1ccc(Cl)cc1 | 2.95 µM (active) |
| COc1ccccc1N1CCN(S(=O)(=O)c2c(C)[nH]c(C)c2C(=O)N2CCCC2)CC1 | inactive |
| COCCCNc1c2c3c(cccc3[nH]c1=O)C(=O)c1ccccc1-2 | 0.63 µM (active) |
| Cc1ccc(-c2nnc(-c3ccc(NC(=O)c4ccco4)cc3)o2)cc1 | inactive |
| NNc1nnc2c3cc(F)ccc3n(Cc3ccccc3)c2n1 | inactive |
| O=C1NC(=S)S/C1=C\C=C\c1ccc([N+](=O)[O-])o1 | inactive |

| SMILES | AC50 |
| --- | --- |
| COC(=O)c1c(C)oc2ccc(N(C(C)=O)S(=O)(=O)c3ccccc3)cc12 | inactive |
| CSC(=NS(=O)(=O)c1ccc(N)cc1)NS(=O)(=O)c1cccs1 | inactive |
| COc1ccc(C2C(C(=O)c3cccs3)=C(O)C(=O)N2c2nnc(C)s2)cc1OC (stereo not drawn) | 21.6 µM (active) |
| Cc1ccc(NC(=S)N/C(=N/S(=O)(=O)c2ccccc2)c2ccccc2)cc1 | inactive |
| O=C(OCC(=O)N1N=C(c2ccc(Cl)cc2)CC1c1ccco1)c1cccnc1 (stereo not drawn) | inactive |
| CCCCn1c(=O)[nH]c2nc3cc(N)ccc3nc2c1=O | 3.75 µM (active) |
| Cn1c(=O)c(NCCc2ccccc2)c2c3c(cccc31)C(=O)c1ccccc1-2 | 1.14 µM (active) |
| CCOC(=O)[C@H]1[C@H]2COc3cc(OC)ccc3[C@@H]2N2C(=O)CN(Cc3ccc(OC)cc3)C(=O)[C@@]12C | inactive |
| Cc1c(C)n(Cc2ccccc2)c2ncnc(Cl)c12 | inactive |
| Cc1cc(C)n(CCC(=O)N/N=C/c2ccc(O)cc2O)n1 | inactive |
| COc1ccc(C(=O)c2ccsc2N)cc1 | inactive |
| Fc1ccc(C2=CC(c3ccc(Br)o3)n3ncnc3N2)cc1 (stereo not drawn) | 11.7 µM (active) |
| CC(C)(C)OC(=O)N1CCC[C@H]1c1nnc(SCc2cccc(Cl)c2)o1 | inactive |
| CCN(C(=O)c1cccc(S(=O)(=O)N2CCc3ccccc32)c1)C1CCS(=O)(=O)C1 (stereo not drawn) | inactive |
| CC(C)C(=O)N1CCN(c2ccccc2NC(=S)NC(=O)c2ccco2)CC1 | inactive |
| CN(c1ccccc1)S(=O)(=O)c1cccc(NS(=O)(=O)c2cccc(C(=O)O)c2)c1 | inactive |
| O=C(O)c1cccc(NC2=Nc3cccc4cccc2c34)c1 | inactive |
| COc1[nH]c(/N=C/c2ccccc2)c(C#N)c1C#N | inactive |
| COc1ccc(C(=O)OCC(=O)NC2CC2)cc1S(=O)(=O)Nc1ccc(C)cc1 | inactive |
